Assay results taken from ChEMBL document CHEMBL4513146, “CO-ADD screening of Karazin Kharkiv National University (Ukraine) compounds”.
Measured potencies and affinities stand elsewhere.

Tested on: Staphylococcus aureus
Conditions: Concentration 32 ug.mL-1;; ASSAY_TEST Inhibition of Bacterial Growth; detection method Absorption (OD600); MEDIA CAMHB; plate type 384well; NBS; CORNING #3640; time 18 hr

Compound | Inhibition [%]
Cc1ccc(C)c(NC(=O)Cn2nc3c(Sc4ccccc4)nccn3c2=O)c1 | 6.23
Cc1ccc(-n2ccn3c(=O)n(Cc4cccc(Cl)c4)nc3c2=O)cc1C | 7.38
COc1ccc(NC(=O)Cn2nc3ccc(SCc4ccc(Cl)cc4)nn3c2=O)cc1 | -5.92
O=C(Cn1nc2c(N3CCN(c4ccccc4)CC3)nccn2c1=O)Nc1ccc2c(c1)OCO2 | 13.69
O=C(CSc1nnc2c3cc(-c4ccc(F)cc4)nn3ccn12)Nc1ccccc1C(F)(F)F | -6.75
Cc1ccc(-c2cc3c4nnc(SCC(=O)Nc5cccc(Cl)c5C)n4ccn3n2)cc1 | -6.47
CCc1nnc2c(=O)n(CC(=O)Nc3cc(Cl)ccc3Cl)c3ccccc3n12 | 1.29
COc1ccc(NC(=O)Cn2nc3ccc(Sc4ccccc4)nn3c2=O)cc1 | 7.63
COc1cccc(NC(=O)Cn2nc3c4c5c(sc4ncn3c2=O)CCCC5)c1 | 2.27
O=C(CSc1nnc2c(=O)n(-c3ccccc3)ccn12)Nc1ccc2c(c1)OCO2 | 8.51
Cc1ccc(-c2ccc3nn(CC(=O)N4CCN(c5ccc(F)cc5)CC4)c(=O)n3n2)cc1C | -6.93
COc1cc(NC(=O)Cn2nc3c(Oc4ccccc4)nccn3c2=O)cc(OC)c1OC | 13.24
CSc1cccc(NC(=O)Cn2nc3c(Sc4ccccc4)nccn3c2=O)c1 | -5
COc1ccc(NC(=O)CSc2nnc3c(=O)n(-c4ccccc4OC)ccn23)cc1Cl | 16.85
CCc1ccc(Cn2c(=O)c3sccc3n3c(=O)n(Cc4c(F)cccc4Cl)nc23)cc1 | 3.47
CC(=O)c1ccc(N2CCN(C(=O)CCc3nnc4c5cc(-c6ccccc6)nn5ccn34)CC2)cc1 | 11.68
C=Cc1ccc(CN(c2ccc3c(c2)OCO3)S(=O)(=O)c2ccc3nncn3c2)cc1 | 3.79
O=C(Cn1nc2ccc(Sc3ccccc3)nn2c1=O)Nc1ccc(Cl)cc1 | 14.57
COc1ccccc1-n1ccn2c(SCc3ccccc3Cl)nnc2c1=O | 15.04
Cc1nnc2c(SCC(=O)Nc3ccc(F)cc3F)nc3ccccc3n12 | 11.73

Compound | Inhibition [%]
O=c1n(Cc2nc(-c3ccc(OC(F)(F)F)cc3)no2)nc2ccc(-c3ccccc3)nn12 | -0.65
O=c1n(Cc2cccc(C(F)(F)F)c2)nc2ccc(S(=O)(=O)N3CCCCC3)cn12 | 14.29
CCOc1ccccc1NC(=O)Cn1nc2c3cc(-c4ccc(OC)cc4)nn3ccn2c1=O | 2.23
CSc1cccc(NC(=O)Cn2nc3c(Oc4cc(C)cc(C)c4)nccn3c2=O)c1 | 3.38
COc1ccc(N(Cc2cccc(F)c2)S(=O)(=O)c2ccc3nnc(C)n3c2)cc1 | -0.61
CCOC(=O)c1ccccc1NC(=O)Cn1nc2c3sc(N4CCCC4)nc3ncn2c1=O | 11.36
O=c1n(Cc2cccc(C(F)(F)F)c2)nc2c(S(=O)(=O)N3CCCCC3)cccn12 | 4.93
CCc1nnc2c(SCC(=O)Nc3ccc(Br)cc3)nc3ccccc3n12 | -16.96
CCCc1nnc2c(=O)n(CC(=O)Nc3ccc(C(C)=O)cc3)c3ccccc3n12 | 1.62
Cc1cc(C)cc(N(Cc2c(F)cccc2Cl)S(=O)(=O)c2cccn3cnnc23)c1 | 4.69
CC(C)c1ccc(NC(=O)CSc2nnc3c(=O)n(-c4ccccc4)ccn23)cc1 | 3.45
CC(C)c1ccc(N(Cc2ccccc2)S(=O)(=O)c2cccn3cnnc23)cc1 | 5.98
O=C(Cn1nc2c(Oc3ccccc3)nccn2c1=O)Nc1ccc(Cl)cc1 | 8.53
Cc1ccc(-c2noc(Cn3nc4ccc(-c5ccccc5)nn4c3=O)n2)cc1 | -9.52
Cc1cc(C)cc(NC(=O)Cn2nc3n(C)c(=O)c4c(c(-c5ccccc5)cn4C)n3c2=O)c1 | 7.23
CC(C)CCNC(=O)CSc1nnc2c(=O)n(-c3ccc(F)cc3)ccn12 | 8.18
O=C(Cn1nc2c(Oc3ccc(Cl)cc3)nccn2c1=O)Nc1ccc2c(c1)OCO2 | 6.57
CCc1ccc(NC(=O)Cn2nc3c4cc(-c5ccc(C)c(C)c5)nn4ccn3c2=O)cc1 | 1.77
COc1ccc(NC(=O)Cn2nc3c(Oc4ccccc4)nccn3c2=O)cc1 | 9.87
COc1cccc(CN(c2ccc(F)c(F)c2)S(=O)(=O)c2ccc3nncn3c2)c1 | -3.79
